FAS TE block: blocks the thioesterase domain of human fatty acid synthase; P49327; AID 602261; inhibition, % at 15 µM; recombinant FAS-TE, OMFH fluorogenic substrate, fluorescence endpoint; actives 0.67% (n = 360,000);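 active = compounds whose normalised, plate-corrected inhibition of enzyme fluorescence in the single-dose primary screen is 50% or more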;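 also: 0% = DMSO with enzyme and 100% = substrate without enzyme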
m-calpain inh: calpain II (pig) inhibition; purified calpain II, fluorogenic peptide substrate, 30 min; inhibition, % at 16 µM; actives 0.37% (n = 220,000); AID 1236;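 active = inhibition above about 50%, limit read from the data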
beta cell repl: MIN6 beta-cell proliferation induction; MIN6 cells proliferation, ATPlite luminescence, 48 h; cells starved in 0.2% serum; 100% = growth in 10% serum; actives 0.29% (n = 330,000); proliferation, % at 10 µM;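 active = compounds whose signal lies at least 3.5 SD above the mean of all wells on their plate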;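 also: 0% = DMSO-treated cells in low-serum medium and 100% = 10% serum control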
aDG glyco act: alpha-DG glycosylation activation; Pro5-aDG cells, alpha-DG glycosylation AlphaScreen (IIH6); 0% Pro5, 100% B10-LARGE cell signal; actives 0.22% (n = 360,000); activation, % at 10 µM; AID 624168;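 active = activation of at least 8% versus controls, or a plate z-score of at least 8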;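 also: Pro5 are CHO cells carrying HIG-tagged alpha-DG that lacks glycosylation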
Cardio protect: myocardial damage modulation in H9c2 cells; H9c2 cardiomyocytes, H2O2 injury protection, ATPLite, 2 h; protection from H2O2 cell death, % at 20 µM; actives 0.63% (n = 360,000);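 active = compounds giving at least 50% protection of heart cells from peroxide-induced death in the single-dose screen, raw or plate-pattern-corrected value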;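 also: 0% = DMSO wells with peroxide and 100% = DMSO wells without peroxide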
H9c2 TAG inh: reduces triacylglycerol accumulation in H9c2 cells; AID 651582; actives 0.66% (n = 230,000); Nile Red lipid (TAG) fluorescence; cells loaded with 200 µM oleic acid; inhibition, % at 12.5 µM;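 active = pattern-corrected inhibition of lipid staining of at least 50% with the nuclear-stain viability signal not falling by more than 50%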;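 also: 0% = DMSO wells and 100% = triacsin C control wells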
FAS-TE conf: confirmation of human fatty acid synthase thioesterase inhibitors. shares compounds with FAS TE block. recombinant FAS-TE, OMFH fluorogenic substrate, fluorescence. inhibition, % at 15 µM. actives 45% (n = 2,300). AID 624325;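 active = compounds inhibiting the enzyme by at least 50% at 15 µM in any one of the replicates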;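 also: 0% = enzyme with DMSO only and 100% = wells lacking enzyme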
Active calls of the source: *; · = not tested or not shown. Sampled rows, rich in hits. Any-hit rate of the full collection: about 2.3%.

SMILES	FAS TE block	m-calpain inh	beta cell repl	aDG glyco act	Cardio protect	H9c2 TAG inh	FAS-TE conf
COc1cccc(C(c2nnnn2-c2ccc3c(c2)OCCO3)N2CCC(n3c(=O)[nH]c4ccccc43)CC2)c1OC (stereo not drawn)	72*	·	·	0	37	·	0
COC(=O)C1=C(c2ccc(F)cc2F)C[C@@H]2CC[C@H]1N2C(=O)NCCOc1ccccc1	4	·	-3	0	-2	·	·
O=c1[nH]c2ccccc2n1C1CCN(C(c2cccs2)c2nnnn2-c2ccc3c(c2)OCCO3)CC1 (stereo not drawn)	63*	·	·	0	36	·	15
CCOC(=O)[C@]12Cc3cc4ccccc4cc3[C@H]1N(Cc1ccccc1)C(=O)c1cc(OC)ccc12	65*	·	·	0	·	·	20
CCOC(=O)[C@]12Cc3cc4ccccc4cc3[C@H]1N(Cc1ccccc1)C(=O)c1ccccc12	61*	·	·	0	·	·	13
Cc1cc(=O)oc2cc(OCC(=O)N3C[C@H]4C[C@@H](C3)c3cccc(=O)n3C4)c(Cl)cc12	8	·	-4	0	2	·	·
CC1CC(C)CN(C(=O)COC(=O)c2cn(C)c3ccccc23)C1 (stereo not drawn)	3	·	-5	0	8	5	·
COc1ccc(C(c2nnnn2-c2c(C)cccc2C)N2CCC(n3c(=O)[nH]c4ccccc43)CC2)cc1 (stereo not drawn)	62*	·	·	0	-1	·	35*
O=c1[nH]c2ccccc2n1C1CCN(C(c2ccccc2OC(F)(F)F)c2nnnn2-c2ccc3c(c2)OCCO3)CC1 (stereo not drawn)	83*	·	·	0	-1	·	19
COc1ccc(-n2nnnc2C(c2cccc(OC)c2OC)N2CCC(n3c(=O)[nH]c4ccccc43)CC2)cc1 (stereo not drawn)	31	·	·	0	40	·	·
COC(=O)C1=C(c2cccc(C#N)c2)C[C@@H]2CC[C@H]1N2C(=O)N1CCCC1	-5	·	0	1	-1	-92	·
O=[N+]([O-])c1ccc(NCc2ccccc2)c2nonc12	·	7	-2	·	·	·	·
CCOC(=O)[C@]12Cc3cc(Cl)ccc3[C@H]1N(C(C)C)C(=O)c1ccccc12	68*	·	·	0	·	·	11
CNS(=O)(=O)c1ccc(N=Cc2c(O)n(-c3ccccc3)c(=O)[nH]c2=O)cc1	-9	31	-3	1	12	7	·
Cc1cc(=O)oc2cc(OCC(=O)N3CCN(C(C)c4ccccc4)CC3)c(Cl)cc12 (stereo not drawn)	60*	·	-2	0	8	17	67*
Cc1cccc(C)c1-n1nnnc1C(c1ccccc1OC(F)(F)F)N1CCC(n2c(=O)[nH]c3ccccc32)CC1 (stereo not drawn)	54*	·	·	0	-13	·	22
c1cc2c(cc1N1CCCCC1)CNCc1cnnn1-2	-15	·	·	0	5	·	·
CCOC(=O)[C@]12Cc3cc(Cl)ccc3[C@H]1N(CC(=O)OC)C(=O)c1ccccc12	55*	·	·	0	·	·	28
O=[N+]([O-])c1ccc(NCc2ccc(Cl)cc2)c2ccncc12	73*	·	-4	0	-14	·	58*
CCOC(=O)[C@]12Cc3cc(Cl)ccc3[C@H]1N(C)C(=O)c1ccccc12	0	·	·	0	·	·	·
OC1(c2ccc(F)cc2)CC2CCC(C1)N2Cc1nnnn1C1CCCCC1 (stereo not drawn)	4	3	-4	0	13	·	·
O=C(N/N=C/c1c(O)n(C2CCCCC2)c(=S)[nH]c1=O)c1ccccc1O	55*	·	-4	0	52*	·	42*
CCOC(=O)[C@]12Cc3cc(OC)ccc3[C@H]1N(Cc1ccccc1)C(=O)c1cc(OC)ccc12	25	·	·	0	·	·	·
COc1ccc(CN2CCN(C(=O)Cc3ccccc3)CC2)cc1Br	-1	·	-5	0	2	-3	·
COc1ccc(-n2nnnc2C(c2ccccc2)N2CCC(n3c(=O)[nH]c4ccccc43)CC2)cc1 (stereo not drawn)	25	·	·	0	32	·	·
CCCCCN1C(=O)c2cc(OC)ccc2[C@@]2(C(=O)OCC)Cc3cc(Cl)ccc3[C@@H]12	85*	·	·	0	·	·	11
